Several values for one entry are separate records, joined by “and”; a condition that tells them apart may be missing. Equal values may be shown once. Whole data set: some 5,300 compounds, median “PER2::LUC luminescence relative to vehicle control” near 0.96, cut for the highest 2% near 1.3. Only a selection was taken, and the highest values are over-represented in it overall.
System: mPer2Luc MEF
Assay: PER2::LUC luminescence relative to vehicle control (fold of vehicle); higher = higher PER2::LUC reporter signal
Conditions: 10 µM
How it was run: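 The value is PER2::LUC luminescence expressed as fold of vehicle control. Mouse embryonic fibroblasts carrying the mPer2Luc reporter were seeded at ~3000 cells per well in 384-well plates and grown in DMEM with 10% FBS at 37 °C and 5% CO2. Compounds from commercial libraries were added at 10 μM 48 h after seeding, and luminescence was read with the ONE-Glo luciferase assay system 24 h and 30 h after treatment, followed by an alamarBlue viability assay.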

NC(=NC12CC3CC(CC(C3)C1)C2)Nc1ccc(I)cc1
PER2::LUC luminescence (time after treatment 24 h): 1.06
PER2::LUC luminescence (time after treatment 30 h): 0.918

CC(=O)NC[C@H]1CN(c2ccc(-c3ccc(CNCc4cnn[nH]4)cc3)c(F)c2)C(=O)O1
PER2::LUC luminescence (time after treatment 24 h): 1.03
PER2::LUC luminescence (time after treatment 30 h): 1.09

CC1(C)CC(NC(=O)C(=O)Nc2ccc(Br)cc2)CC(C)(C)N1
PER2::LUC luminescence (time after treatment 24 h): 0.875
PER2::LUC luminescence (time after treatment 30 h): 0.928

O=c1c(-c2ccc(O)cc2)coc2cc(O[C@@H]3O[C@H](CO)[C@@H](O)[C@H](O)[C@H]3O)ccc12
PER2::LUC luminescence (time after treatment 24 h): 1.25
PER2::LUC luminescence (time after treatment 30 h): 1.39

Nc1ccc(C(=O)Oc2ccccc2)c(O)c1
PER2::LUC luminescence (time after treatment 24 h): 0.958
PER2::LUC luminescence (time after treatment 30 h): 1.54

O=C(O)c1cc(=O)c2cc(Cl)ccc2[nH]1
PER2::LUC luminescence (time after treatment 24 h): 0.977
PER2::LUC luminescence (time after treatment 30 h): 0.883

CC[C@H]1CN(c2nc(N)c(C(N)=O)nc2Cl)CCN1C1CCN(Cc2ccc(Cl)cc2)CC1
PER2::LUC luminescence (time after treatment 24 h): 0.96
PER2::LUC luminescence (time after treatment 30 h): 1.01

COc1ccc(-c2cc(=O)c3ccc(O)cc3o2)cc1
PER2::LUC luminescence (time after treatment 24 h): 1.19
PER2::LUC luminescence (time after treatment 30 h): 1.23

Nc1ccc(C(=O)O)cc1
PER2::LUC luminescence (time after treatment 24 h): 0.924 and 0.9
PER2::LUC luminescence (time after treatment 30 h): 0.926 and 0.943

O=C[C@H](O)[C@@H](O)[C@H](O)CO (racemic)
PER2::LUC luminescence (time after treatment 24 h): 0.94
PER2::LUC luminescence (time after treatment 30 h): 1.06

CC1=CC(=O)CC(C)(C)C1(O)/C=C/C(C)=C\C(=O)O (racemic)
PER2::LUC luminescence (time after treatment 24 h): 1.01
PER2::LUC luminescence (time after treatment 30 h): 1.02

Cc1ccc2c(Nc3ccc(Cl)cc3)nccc2c1Nc1ncccc1-c1ncnc2nc[nH]c12
PER2::LUC luminescence (time after treatment 24 h): 0.42
PER2::LUC luminescence (time after treatment 30 h): 0.349

COc1ccc(C[C@H]2c3cc(OC)c(OC)cc3CC[N+]2(C)C)cc1OC
PER2::LUC luminescence (time after treatment 24 h): 0.944
PER2::LUC luminescence (time after treatment 30 h): 0.889

CC(C(=O)O[C@]12CCC[C@H](CC1)N2C)c1ccc(Br)cc1 (some centres not stated)
PER2::LUC luminescence (time after treatment 24 h): 0.821
PER2::LUC luminescence (time after treatment 30 h): 0.934

C=CCSSSCC=C
PER2::LUC luminescence (time after treatment 24 h): 1.32
PER2::LUC luminescence (time after treatment 30 h): 1.05

COc1ccc(/C=C/C(=O)Nc2ccccc2C(=O)O)cc1OC
PER2::LUC luminescence (time after treatment 24 h): 0.844 and 0.327

CN(NC(=O)CC(=O)NN(C)C(=S)c1ccccc1)C(=S)c1ccccc1
PER2::LUC luminescence (time after treatment 24 h): 1.68
PER2::LUC luminescence (time after treatment 30 h): 1.1

Cc1ccccc1CNc1ncnc2c1ncn2[C@@H]1O[C@H](CO)[C@@H](O)[C@H]1O
PER2::LUC luminescence (time after treatment 24 h): 1.35
PER2::LUC luminescence (time after treatment 30 h): 1.28

COc1cc(-c2nc3ccccc3s2)ccc1O
PER2::LUC luminescence (time after treatment 24 h): 1.37
PER2::LUC luminescence (time after treatment 30 h): 1.5

Cc1cc2c(cc1Cl)N(C(=O)Nc1ccc(Oc3cccnc3C)nc1)CC2
PER2::LUC luminescence (time after treatment 24 h): 0.924
PER2::LUC luminescence (time after treatment 30 h): 1.03

COc1ccc2c(=O)c(OC)c(-c3ccccc3)oc2c1
PER2::LUC luminescence (time after treatment 24 h): 0.767
PER2::LUC luminescence (time after treatment 30 h): 0.809

Clc1ccc(COC(Cn2ccnc2)c2ccc(Cl)cc2Cl)cc1 (configuration not stated)
PER2::LUC luminescence (time after treatment 24 h): 1.26 and 1.03
PER2::LUC luminescence (time after treatment 30 h): 1.35 and 1.25

O=C(/C=C/C=C/c1ccc2c(c1)OCO2)N1CCCCC1
PER2::LUC luminescence (time after treatment 24 h): 1.5
PER2::LUC luminescence (time after treatment 30 h): 1.42

CCCCC/C=C\CCC(=O)N[C@H]1[C@H](Oc2c3cc4cc2Oc2ccc(cc2Cl)[C@@H](O[C@@H]2O[C@H](CO)[C@@H](O)[C@H](O)[C@H]2NC(C)=O)[C@@H]2NC(=O)[C@H](NC(=O)[C@@H]4NC(=O)[C@H]4NC(=O)[C@@H](Cc5ccc(c(Cl)c5)O3)NC(=O)[C@H](N)c3ccc(O)c(c3)Oc3cc(O)cc4c3)c3ccc(O)c(c3)-c3c(O[C@H]4O[C@H](CO)[C@@H](O)[C@H](O)[C@@H]4O)cc(O)cc3[C@@H](C(=O)O)NC2=O)O[C@H](CO)[C@@H](O)[C@@H]1O
PER2::LUC luminescence (time after treatment 24 h): 0.886
PER2::LUC luminescence (time after treatment 30 h): 0.953

O=[N+]([O-])c1cc(C(F)(F)F)cc([N+](=O)[O-])c1NNC(=S)Nc1ccc(F)cc1
PER2::LUC luminescence (time after treatment 24 h): 0.67
PER2::LUC luminescence (time after treatment 30 h): 0.671

Clc1ccc(N/N=C(/c2ccccc2)c2ccccn2)nc1
PER2::LUC luminescence (time after treatment 24 h): 0.832
PER2::LUC luminescence (time after treatment 30 h): 0.785

N=C(N/N=C/c1ccc(Cl)cc1)N/N=C/c1ccc(Cl)cc1
PER2::LUC luminescence (time after treatment 24 h): 0.996
PER2::LUC luminescence (time after treatment 30 h): 0.988

CCCCOc1ccc(OCCCN2CCOCC2)cc1
PER2::LUC luminescence (time after treatment 24 h): 1.12
PER2::LUC luminescence (time after treatment 30 h): 1.18

CC[N+](CC)(CC(=O)Nc1c(C)cccc1C)Cc1ccccc1
PER2::LUC luminescence (time after treatment 24 h): 0.988
PER2::LUC luminescence (time after treatment 30 h): 0.901

C/C=C(/C)C(=O)O[C@H]1CC(C)=CC(=O)[C@@]2(C)CC[C@@](O)(C(C)C)[C@H]12
PER2::LUC luminescence (time after treatment 24 h): 1.01
PER2::LUC luminescence (time after treatment 30 h): 0.988

O=c1c(-c2ccc(O)cc2)coc2cc(O)ccc12
PER2::LUC luminescence (time after treatment 24 h): 0.822
PER2::LUC luminescence (time after treatment 30 h): 0.788

CC(C(=O)Nc1cc(C#N)ccc1CCCC(=O)O)c1ccc(F)c2ccccc12 (configuration not stated)
PER2::LUC luminescence (time after treatment 24 h): 1.06
PER2::LUC luminescence (time after treatment 30 h): 1.03

Cc1ncc([N+](=O)[O-])n1C
PER2::LUC luminescence (time after treatment 24 h): 1.13
PER2::LUC luminescence (time after treatment 30 h): 0.998

COc1ccc(CCC(=O)Nc2nc3ccc(Cl)cc3s2)cc1OC
PER2::LUC luminescence (time after treatment 24 h): 0.875 and 0.954
PER2::LUC luminescence (time after treatment 30 h): 1.04 and 0.951

O=c1c(O)c(-c2ccccc2)oc2ccccc12
PER2::LUC luminescence (time after treatment 24 h): 1.08
PER2::LUC luminescence (time after treatment 30 h): 1.05

NC(=O)c1cccc(N)c1
PER2::LUC luminescence (time after treatment 24 h): 1.1
PER2::LUC luminescence (time after treatment 30 h): 1.01

COc1cccc(-c2cc(=O)c3ccc(OC)cc3o2)c1
PER2::LUC luminescence (time after treatment 24 h): 0.879
PER2::LUC luminescence (time after treatment 30 h): 0.955

COc1ccc(C(=O)c2ccc(C)cc2)c(O)c1
PER2::LUC luminescence (time after treatment 24 h): 1.02 and 1.29
PER2::LUC luminescence (time after treatment 30 h): 1.55 and 1.57

CN(CCCNC(=O)c1ccc2nc3c(c(Cl)c2c1)CCCC3)Cc1ccccc1
PER2::LUC luminescence (time after treatment 24 h): 0.848
PER2::LUC luminescence (time after treatment 30 h): 0.958

Cc1cccn2c(=O)c(C=C(C#N)c3nc4ccccc4s3)c(Oc3ccc(F)cc3)nc12
PER2::LUC luminescence (time after treatment 24 h): 0.941
PER2::LUC luminescence (time after treatment 30 h): 0.942

COc1cc2ncnc(N(C)c3cccc(Br)c3)c2cc1OC
PER2::LUC luminescence (time after treatment 24 h): 0.83
PER2::LUC luminescence (time after treatment 30 h): 0.741

Cc1cc2sc(NC(=O)Cc3ccccc3)nc2cc1Cl
PER2::LUC luminescence (time after treatment 24 h): 1.02
PER2::LUC luminescence (time after treatment 30 h): 1.38

NC1CCN(O)C1=O (single isomer, unassigned; (+))
PER2::LUC luminescence (time after treatment 24 h): 0.99
PER2::LUC luminescence (time after treatment 30 h): 0.883

O=c1cccc2ccc(O)c(O)c2c1O
PER2::LUC luminescence (time after treatment 24 h): 0.987
PER2::LUC luminescence (time after treatment 30 h): 0.83

CN1CCCN=C1/C=C/c1cccs1
PER2::LUC luminescence (time after treatment 24 h): 1.2 and 1.03
PER2::LUC luminescence (time after treatment 30 h): 0.92 and 1.16

O=c1c(O)c(-c2ccccc2O)oc2cc(O)cc(O)c12
PER2::LUC luminescence (time after treatment 24 h): 0.983
PER2::LUC luminescence (time after treatment 30 h): 0.996

COc1ccc(CNC(=O)c2sc3nc(C)cc(C)c3c2N)cc1
PER2::LUC luminescence (time after treatment 24 h): 0.953
PER2::LUC luminescence (time after treatment 30 h): 0.979

Cc1nc2ccccc2n1Cc1ccc(Cl)cc1
PER2::LUC luminescence (time after treatment 24 h): 0.361
PER2::LUC luminescence (time after treatment 30 h): 0.307

NC[C@@H](O)c1ccc(O)c(O)c1
PER2::LUC luminescence (time after treatment 24 h): 1.26
PER2::LUC luminescence (time after treatment 30 h): 1.04

CN1C(=O)C(Cc2c[nH]c3ccccc23)NC1=S (configuration not stated)
PER2::LUC luminescence (time after treatment 24 h): 1.15
PER2::LUC luminescence (time after treatment 30 h): 1.36

COc1ccc2cc1Oc1ccc(cc1)C[C@@H]1c3cc(c(OC)cc3CCN1C)Oc1c(OC)c(OC)cc3c1[C@H](C2)N(C)CC3
PER2::LUC luminescence (time after treatment 24 h): 0.674
PER2::LUC luminescence (time after treatment 30 h): 0.713

COC(=O)N[C@H](C(=O)NNC[C@H](O)[C@H](Cc1ccccc1)NC(=O)[C@@H](NC(=O)OC)C(C)(C)C)C(C)(C)C
PER2::LUC luminescence (time after treatment 24 h): 0.974
PER2::LUC luminescence (time after treatment 30 h): 0.963

COc1ccc(CCN2CN=C(SCc3ccc(Cl)cc3)NC2)cc1OC
PER2::LUC luminescence (time after treatment 24 h): 0.912
PER2::LUC luminescence (time after treatment 30 h): 0.83

C[C@H](NC(=O)CNC(=O)[C@@H](NC(=O)[C@H](Cc1ccccc1)NC(=O)CNC(=O)CNC(=O)[C@@H](N)Cc1ccccc1)[C@@H](C)O)C(=O)N[C@@H](CCCN=C(N)N)C(=O)N[C@@H](CCCCN)C(=O)N[C@@H](CO)C(=O)N[C@@H](C)C(=O)N[C@@H](CCCN=C(N)N)C(=O)N[C@@H](CCCCN)C(N)=O
PER2::LUC luminescence (time after treatment 24 h): 1.02
PER2::LUC luminescence (time after treatment 30 h): 0.922

— the supplement of paper PMC9334596
